High-throughput results: PubChem BioAssay, National Center for Advancing Translational Sciences (NCATS)
D1 antag – antagonists of human D1 dopamine receptor. P21728. HEK293 TREx D1 cells, calcium flux, dopamine EC80; hits give low values. activity change, negative = inhibition, % at 10 µM. 360,000 tested, 3.2% active. AID 504652; in the data active = activity change below about -30%; also: % is scaled to controls: 0 for no effect and ±100 for the full control effect
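Inducible Hek293 Trex D1 cells (tetracycline, overnight, 30 C). Calcium dye 30–90 min RT. Antagonist mode: EC80 dopamine added after 180 s compound read.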
D1 ag – activates the human D1 dopamine receptor. 360,000 tested, 1% active. AID 504660. activation, % at 2 µM. HEK293 T-REx D1 cells, calcium flux, agonist mode. P21728; in the data active = activation above about 30%; also: 0% is about no effect
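Agonism was scored from calcium flux recorded over 180 s (1 read/s) after pintool compound addition, following a 10-cycle baseline. Cells were inducible force-coupled HEK293 TREx D1, plated overnight at 30 C and loaded with no-wash calcium dye.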
DRD3 antagonist – D3 dopamine receptor (human) antagonism; P35462; D3R cells, DiscoveRx beta-arrestin luminescence, antagonist mode; hits give low values; max response, negative = inhibition, %; 360,000 tested, 2.5% active; AID 652054; in the data active = max response below about -50%; inconclusive = no clear call, values can overlap the other calls; also: % is scaled to controls: 0 for no effect and ±100 for the full control effect
Target sequence (P35462 whole entry, looked up): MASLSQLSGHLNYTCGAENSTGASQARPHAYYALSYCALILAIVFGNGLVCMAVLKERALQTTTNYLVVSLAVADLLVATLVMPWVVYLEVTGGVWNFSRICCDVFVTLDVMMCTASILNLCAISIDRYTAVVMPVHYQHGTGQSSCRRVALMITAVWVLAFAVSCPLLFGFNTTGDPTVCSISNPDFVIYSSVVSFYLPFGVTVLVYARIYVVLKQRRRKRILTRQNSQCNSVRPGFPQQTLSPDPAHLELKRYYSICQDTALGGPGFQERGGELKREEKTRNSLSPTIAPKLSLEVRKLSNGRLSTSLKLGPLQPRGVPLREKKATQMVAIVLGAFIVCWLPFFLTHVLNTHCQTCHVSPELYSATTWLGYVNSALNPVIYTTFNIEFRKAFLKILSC
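Cells plated overnight at 1500 cells/well, then exposed to library compounds with dopamine controls for 90 minutes at 37 degrees C. DiscoveRx reagent added for 30–60 minutes at room temperature; luminescence read, quantitative HTS format.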
D1 PAM – human D1 dopamine receptor positive modulation. 360,000 tested, 0.036% active. P21728. potentiation, % at 10 µM. HEK293 TREx D1 cells, calcium flux, dopamine EC20 potentiation; in the data active = potentiation above about 30%; also: 0% is about no effect
DRD3 agonist – activates the human D3 dopamine receptor. P35462. D3R DiscoveRx beta-arrestin cells, luminescence, 90 min. max activation, %. 410,000 tested, 0.58% active; in the data active = max activation above about 30%; also: 0% is about no effect
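Cells at 1500/well, incubated overnight, then treated with pinned compounds (dopamine as control) for 90 min at 37 degrees C. DiscoveRx reagent added for 30 - 60 minutes at room temperature; luminescence read.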
* hit, by the source's call; ? = inconclusive; · = not tested or not shown. This is a sample that favours compounds with a hit; in the whole collection about 6.1% have one here.

SMILES	D1 antag	D1 ag	DRD3 antagonist	D1 PAM	DRD3 agonist
Cc1cccc(CC(=O)Nc2ccc3nc(N4CCC(C)CC4)cc(C)c3c2)c1	-15	4	·	1	-9
CCOC(=O)N1CCC(NC(=O)C2CCCN(Cc3nc(-c4ccc(CC)cc4)oc3C)C2)CC1 (centres undefined)	-34*	37*	-2	-5	1
COc1ccc(NC(=O)CSc2nc3sc(C)cc3c(=O)n2C)cc1	-34*	5	13	-4	8
Cc1ccc(N2CCN(C(C(=O)Nc3c(C)cccc3C)c3cc4ccccc4o3)CC2)cc1 (centres undefined)	·	·	-5	·	5
Cn1c(CNS(=O)(=O)c2ccc(Cl)cc2)n[nH]c1=S	-14	3	-60*	-4	-3
COc1ccc(-c2cc(=O)oc3cc(OCC(=O)NCCCn4ccnc4)ccc23)cc1	-1	1	55	3	0
COc1nccnc1NS(=O)(=O)c1ccc(NC(=S)NC(=O)c2cccnc2)cc1	-1	3	-22	1	-9
COc1cc(OC)cc(C(=O)Nc2ccc(N3CCOCC3)cc2N2CCOCC2)c1	-52*	-1	14	-3	3
COc1ccc(OC)c(CCNC(=O)c2ccc3c(c2)c(C)c(C)n3Cc2ccccc2)c1	-29	2	·	-6	-5
CC(C)(C)C(=O)N1CCN(c2nc3ccc(Br)cc3s2)CC1	-24	9	0	-2	-8
CCOc1ccccc1NC(=O)CN(c1ccc(OC)cc1)S(=O)(=O)c1c(C)noc1C	-1	2	?	-15	-4
CCCn1c(N)c(N2CCCCC2)c(=O)n(CC(=O)Nc2ccccc2C)c1=O	8	0	9	-2	1
CC(C)(C)NCCCCOc1ccccc1F	-14	3	-23	-8	-27
COc1ccc(-c2noc(CCC(=O)Nc3cccc(C)c3)n2)cc1	-45*	6	-21	-4	-6
O=C(NCCc1ccccc1)c1c[nH]c2c(F)cccc2c1=O	-5	1	-50*	-4	-4
Cc1cc(S(=O)(=O)N2CCCC(N(C)CCc3ccccn3)C2)c(C)cc1Cl (centres undefined)	-54*	18	-12	-15	-11
CCN(C(=O)C(=O)Nc1ccc2nc3n(c(=O)c2c1)CCCCC3)c1ccc(F)cc1	-39*	1	·	2	9
Cc1c(C2(O)CCCCC2)[nH]c2cc(C(F)(F)F)ccc12	·	·	-11	·	-15
CNC(=O)CN(c1cc(OCCOC)c(Cl)cc1Cl)S(=O)(=O)c1ccc(OC)cc1	-8	3	-7	-2	-4
OC(COC(c1ccc(F)cc1)c1ccc(F)cc1)CN1CCc2ccccc2C1 (centres undefined)	3	5	-18	-7	-6
O=C(Nc1cccc(C(F)(F)F)c1)c1ccc2snnc2c1	-14	13	·	-4	-3
Cc1ccc(NC(=O)CCCCCN2C(=O)[C@@H]3Cc4ccccc4CN3C2=O)c(Cl)c1	-3	4	16	-2	9
CC(C)(CN1CCN(C(c2ccccc2)c2ccccc2)CC1)NS(=O)(=O)c1ccccc1	-2	4	-53*	1	-36
Brc1ccc(CNCCCSc2ncccn2)cc1	1	10	-77*	-4	-18
Cc1c(NC(=O)c2sc3ccccc3c2Cl)cccc1-c1nc2ccccc2o1	2	-1	·	2	-8
SMILES	D1 antag	D1 ag	DRD3 antagonist	D1 PAM	DRD3 agonist
CC(C)C[C@@H](CSc1ccc(Br)cc1)N1CCN(C)CCC1=O	22	10	1	2	-15
C/C(=N\NC(=O)Cc1csc(N2CCOCC2)n1)c1ccc(Cl)c(Cl)c1	11	10	-21	-4	-7
CCOc1ccc(CNC(=O)c2ccc(CSc3nc4ccncc4n3Cc3ccc(F)cc3)cc2)cc1	-14	7	·	-5	-18
CC(C)(C)C(=O)OCc1cc(=O)n2nc(C3CCCCC3)sc2n1	-33*	2	·	-1	9
O=C(CNC(=O)c1ccc(Cl)cc1)OC(C(=O)Nc1cc(C(F)(F)F)ccc1Cl)c1ccccc1 (centres undefined)	25	2	·	5	·
CO/N=C(\C(=O)N[C@@H]1C(=O)N2C(C(=O)[O-])=C(C[n+]3ccc(N)n3CCO)CS[C@H]12)c1csc(N)n1	·	·	·	·	-1
c1ccc(Nc2nc(-c3ccccn3)cs2)cc1	9	4	-19	-8	-4
COC(=O)C1CCN(CC(=O)N(C)c2c(N)n(Cc3ccccc3)c(=O)[nH]c2=O)CC1	-36*	0	-14	-5	-4
COC(=O)c1[nH]c2cc(C)ccc2c1NC(=O)CN1CCc2cc(OC)c(OC)cc2C1	2	-1	-67*	-2	-17
Cc1cc(-c2ccccc2)c2c3c(c(-c4ccccc4)n2n1)c(=O)n(C)c(=O)n3C	-68*	1	-11	-1	-2
Fc1ccc(CN2CCN3CCCC3C2C2CCCCC2)cc1F (centres undefined)	4	2	-78*	3	-13
COc1cc(CNC[C@H]2O[C@@H](n3cnc(C(N)=O)n3)[C@H](O)[C@@H]2O)ccc1OCc1cccc(Cl)c1	·	·	?	·	-23
CCOC(=O)C1=C(C)NC(C)=C(C(=O)OCC)C1c1ccc(O)cc1	-36*	0	-4	-7	-1
CCCCN1C(=O)/C(=C/C=C2\N(C)c3ccccc3C2(C)C)SC1=S	-14	67*	·	0	·
NS(=O)(=O)c1ccc(NC(=O)c2cccc(N3C(=O)c4ccccc4C3=O)c2)cc1	0	2	1	-8	-10
Cc1ccc2ccc(S(=O)(=O)n3nc(C)cc3C)cc2c1	-8	14	-60*	-2	-10
Cc1cc(C)cc(NC(=O)c2cccc(N3CCCS3(=O)=O)c2)c1	-7	2	·	0	-17
Cc1ccc(C)c(N(CC(=O)NC2CCCC2)S(=O)(=O)c2ccccc2)c1	-5	9	-3	-7	-2
Cc1cc2c(c(=O)n1-c1ccccc1)C1O[C@](c3ccsc3)(Cc3ccccc31)O2	-6	1	·	-2	·
Cc1ccc2c(c1)C(=O)CC1(CCCCCC1)O2	-18	-1	-115*	-2	-73
CCOc1ccc(NC2SC(=O)N(Cc3ccccc3)C2=O)cc1 (centres undefined)	-6	-3	·	2	2
CN(C)c1ccc(C(=O)/C=C/c2ccc(Br)cc2)cc1	-33*	5	-21	-4	-6
CC(C)Cn1cc(C(=O)NCCCN2CCCC2=O)c2c3ccccc3n(C)c2c1=O	-30*	-1	7	2	-15
Cc1ccc(OCC(=O)Nc2ccc3c(c2)nc(CCN2CCN(c4ccccn4)CC2)n3C)cc1	·	·	-3	·	7
Cc1ccccc1N=Nc1ccc(O)c2ncccc12	13	2	-117*	2	-4
